Measurements from PubChem BioAssay AID1159580 (chemical genetic matrix, 2015).
The campaign covered roughly 5,500 compounds. About 2,000 (36%) were called active. About 18% were inconclusive and are not listed. Cut-off read from the data, not from the text of the source: active = normalized growth mostly below about 0.91 (no sharp cut-off); inconclusive = no clear call, values can overlap the other calls; inactive = mostly above about 0.92. This is one part of the list.

Assay: chemical genetic growth profiling, strain panel (AID 1159580);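 note: tested at 20 µM; growth read once vehicle control cultures reached saturation at 30 °C; 1 = growth at the plate median or of vehicle wells; lower values mean less growth of the strain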
Conditions: S. cerevisiae deletion strains, growth OD

Measured: normalized growth

CCCCOC(=O)NS(=O)(=O)c1sc(CC(C)C)cc1-c1ccc(Cn2c(CC)nc3c(C)cc(C)nc32)cc1
inactive: locus YAL013W, strain DEP1, stronger effect = lower value 1 | locus YAL040C, strain CLN3, stronger effect = lower value 1.01 | locus YCL061C, strain MRC1 (second series), stronger effect = lower value 0.999 | locus YDR150W, strain NUM1, stronger effect = lower value 1.01 | locus YDR363W, strain ESC2, stronger effect = lower value 0.988 | locus YER002W, strain NOP16, stronger effect = lower value 0.997 | locus YJR075W, strain HOC1, stronger effect = lower value 0.999 | locus YNL128W, strain TEP1, stronger effect = lower value 1 | locus YNL153C, strain GIM3, stronger effect = lower value 0.923 | locus YNL175C, strain NOP13, stronger effect = lower value 1 | locus YNL197C, strain WHI3, stronger effect = lower value 1 | locus YNL224C, strain SQS1, stronger effect = lower value 0.98 | locus YOR083W, strain WHI5 (second series), stronger effect = lower value 0.919
